Assay outcomes: PubChem BioAssay, NMMLSC
Hits are enriched below; roughly 1.2% of the tested compounds scored in any of these assays.
Avidin fluor – green autofluorescence of compounds with avidin beads – biophysical, 488/530 nm, flow cytometry, artefact control, profiling panel; compound fluorescence 488/530 nm; active compounds read high; 220,000 compounds, 0.38% hits; fluorescence (KMESF) at 10 µM; in the data active = fluorescence above about 47
RGS16-Gao – modulators of RGS16 binding to Galphao, primary screen, biochemical, human proteins, multiplexed bead flow cytometry; bead-based flow cytometry RGS16-Galphao binding, fluorescence; actives lie on both sides; binding response (% of control), % at 10 µM; 220,000 compounds, 0.38% hits;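 note: Galphao activated by GDP with aluminum fluoride before binding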
Target sequence (O15492 whole entry, looked up): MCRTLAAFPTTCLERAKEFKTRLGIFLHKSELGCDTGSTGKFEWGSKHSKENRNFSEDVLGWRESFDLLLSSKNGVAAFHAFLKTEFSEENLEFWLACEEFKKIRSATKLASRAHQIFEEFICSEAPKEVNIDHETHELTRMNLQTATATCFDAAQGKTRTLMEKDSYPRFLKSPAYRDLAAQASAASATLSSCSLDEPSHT
Target sequence (P09471 whole entry, looked up): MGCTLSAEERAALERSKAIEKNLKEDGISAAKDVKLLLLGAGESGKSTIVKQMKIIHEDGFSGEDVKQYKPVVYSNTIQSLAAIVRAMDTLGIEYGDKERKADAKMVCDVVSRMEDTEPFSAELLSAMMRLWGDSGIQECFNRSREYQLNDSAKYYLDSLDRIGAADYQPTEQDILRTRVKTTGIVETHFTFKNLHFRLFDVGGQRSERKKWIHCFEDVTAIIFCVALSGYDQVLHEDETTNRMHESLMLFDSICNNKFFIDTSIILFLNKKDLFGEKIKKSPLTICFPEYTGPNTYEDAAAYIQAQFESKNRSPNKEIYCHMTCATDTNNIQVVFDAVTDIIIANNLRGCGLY
GSH bead fluor – compound fluorescence on glutathione beads, profiling panel, artefact control, biophysical, 488/530 nm, flow cytometry | GSH beads flow cytometry, compound fluorescence 488/530 nm; active compounds read high | fluorescence (KMESF) at 10 µM | 190,000 compounds, 0.25% hits | AID 1776, 2009; in the data active = fluorescence above about 89;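 note: glutathione beads carrying GST-tagged Bcl family fusion proteins plus one bare bead set; values are compound well signal with DMSO vehicle wells as background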
RGS8-Gao reg – RGS8-Galphao binding modulators, primary screen, biochemical, multiplexed bead flow cytometry; response (percent of control binding), % at 10 µM; AID 1423, 2008; actives lie on both sides; 220,000 compounds, 0.34% hits; in the data active = response below about 60% or above about 140%; inactive = in between;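 note: Galphao activated as the GDP aluminium fluoride complex binding bead-coupled RGS8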
Target sequence (P09471 whole entry, looked up): as above
RGS4-Gao reg – modulators of RGS4 binding to Galphao, primary screen, biochemical, multiplexed bead flow cytometry; actives lie on both sides; binding response (% of control), % at 10 µM; 220,000 compounds, 0.33% hits; in the data active = binding response below about 49% or above about 150%; inactive = in between;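 note: fluorescent Galphao activated with aluminum fluoride binding bead-coupled RGS4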
RGS7-Gao – RGS7-Galphao binding modulators, primary screen, biochemical, multiplexed bead flow cytometry; Guanine nucleotide-binding protein G(o) subunit alpha (Homo sapiens), P09471; actives lie on both sides; binding response (% of control), % at 10 µM; 220,000 compounds, 0.35% hits; in the data active = binding response below about 49% or above about 150%; inconclusive = no clear call, values can overlap the other calls; inactive = in between;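 note: fluorescent Galphao held in activated GDP-AlF4 state binding bead-coupled RGS7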
RGS-Gao – modulators of RGS–Galpha-o binding, primary screen, biochemical, multiplexed beads, flow cytometry, RGS4/7/8/16/19; shares compounds with RGS16-Gao; multiplexed bead flow cytometry; RGS4–Galpha-o binding response, % at 10 µM; 1,600 compounds, 99% hits; AID 1504, 2009;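 note: fluorescently labeled Galpha-o bound to GDP with aluminium fluoride binding biotinylated RGS beads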
Biotin-avidin – disruption of biotin probe capture by avidin, counter-screen for RGS protein interaction modulators, biochemical, flow cytometry, bead-based | shares compounds with RGS16-Gao | streptavidin beads, fluorescein-biotin binding | inhibition, % at 10 µM | 1,700 tested, under 10 active | AID 1783, 2009;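 active = inhibition above 50%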;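 note: median green fluorescence of gated singlet beads compared with DMSO control wells; 0% = DMSO wells and 100% = complete loss of bead fluorescence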
RGS8-Gao single – RGS8-Galphao binding modulators, confirmation, biochemical, multiplexed bead flow cytometry, single concentration. shares compounds with RGS16-Gao. bead-based flow cytometry RGS8-Galphao binding, fluorescence; actives lie on both sides. binding response (% of control), % at 10 µM. 1,700 compounds, 3% hits. AID 1836, 2009; in the data active = binding response below about 72% or above about 130%; inactive = in between;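 note: Galphao activated as GDP AlF4 complex before binding bead RGS8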
RGS7-Gao single – RGS7-Galphao binding modulators, confirmation, biochemical, multiplexed bead flow cytometry, single concentration. shares compounds with RGS16-Gao. bead-based flow cytometry RGS7-Galphao binding; actives lie on both sides. response (percent of control binding), % at 10 µM. 1,700 compounds, 7.8% hits. AID 1837, 2009; in the data active = response below about 75% or above about 130%; inactive = in between;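 note: fluorescent Galphao activated with GDP and aluminum fluoride binding bead-coupled RGS7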
RGS16-Gao conf – modulators of RGS16-Galphao protein binding, confirmation, biochemical, single concentration, multiplexed bead flow cytometry. shares compounds with RGS16-Gao. bead-based flow cytometry; actives lie on both sides. response (% of control binding), % at 10 µM. 1,700 compounds, 4% hits; in the data active = response below about 74% or above about 130%; inactive = in between;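 note: Galphao activated as the GDP aluminium fluoride complex binding bead-coupled RGS16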
RGS4-Gao single – modulators of RGS4-Galphao protein binding, confirmation, biochemical, single concentration, multiplexed bead flow cytometry; AID 1840, 2009; binding response (% of control), % at 10 µM; actives lie on both sides; 1,700 compounds, 4% hits; shares compounds with RGS16-Gao; in the data active = binding response below about 74% or above about 130%; inactive = in between
RGS19-Gao conf – regulators of RGS19-Galphao binding, confirmation, biochemical, single point, multiplexed bead flow cytometry; shares compounds with RGS16-Gao; bead-based flow cytometry RGS19-Galphao binding; actives lie on both sides; response (percent of control binding), % at 10 µM; 1,700 compounds, 5% hits; AID 1841, 2009; in the data active = response below about 50% or above about 160%; inactive = in between;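 note: 100% = no compound control and 0% = blank background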
Numbers without * were called inactive; u = inconclusive; x = not tested or not shown; [ ] = dose if it differs, or a comment. Unless noted, the rule behind the calls is not given here.

SMILES	Avidin fluor	RGS16-Gao	GSH bead fluor	RGS8-Gao reg	RGS4-Gao reg	RGS7-Gao	Biotin-avidin	RGS8-Gao single	RGS7-Gao single	RGS16-Gao conf	RGS4-Gao single	RGS19-Gao conf	others
Cc1ccc(-n2nnnc2SCC(=O)c2cc(C)n(CC3CCCO3)c2C)cc1 (stereo not given)	4	55.6	14	85.9	89.3	92.7	x	x	x	x	x	x
CCOC(=O)c1cccc(-n2c(C)nc3ccccc3c2=O)c1	13	72.6	29	90.7	96.5	99.7	x	x	x	x	x	x
CCn1nnnc1NCc1ccc(N2CCCC2)cc1	0	320.1	22	76.3	34.8*	64.7	-1.0	98.4	92.8	93.3	95.6	88.7
Cc1ccc(S(=O)(=O)Nc2ccccc2/C=N/c2nc3ccccc3n2C)cc1	5	102.0	9	102.3	100.2	x	0.4	98.3	99.6	98.6	95.1	104.9
Cc1ccc(C)c(NC(=S)c2ccc3ccccc3n2)c1	-5	2.2*	12	15.1*	18.8*	8.0*	-0.2	100.2	81.7	96.1	86.2	80.0
COc1cc(C(=O)N/N=C/c2ccsc2C)cc(OC)c1OC	11	100	44	100	100	100	x	x	x	x	x	x
CCN(CC)C(=O)CSc1nc(O)cc(=O)n1CC	156*	112.9	14	96.6	125.6	166.5*[activator]	x	x	x	x	x	x	RGS-Gao=125.6*
CCOc1ccc2[nH]c(=O)c(C(c3nnnn3C3CCCCC3)N3CCN(CC)CC3)cc2c1 (stereo not given)	76*	172.0	54	114.2	145.8	132.3	x	x	x	x	x	x
CCN=C1SC(CC(=O)NCC)C(=O)N1CC (stereo not given)	74*	519.1	43	117.9	258.9*[activator]	212.7*[activator]	-0.9	98.9	103.6	103.0	100.1	105.5
C#CCn1c(=NC(=O)c2cc(-c3cccs3)nc3ccccc23)sc2cc(S(N)(=O)=O)ccc21	0	84.0	5	47.3*	79.7	34.1*	-0.6	96.5	91.4	97.7	94.3	89.8	RGS-Gao=79.7*
CCC1S/C(=N/N=C/c2ccco2)N(Cc2ccccc2)C1=O (stereo not given)	x	x	x	x	x	x	-0.8	100.7	105.0	100.5	102.2	117.8
COc1ccc(CSc2nncn2N)cc1[N+](=O)[O-]	14	109.3	10	101.1	100.7	101.6	x	x	x	x	x	x
CCc1cc(=O)[nH]c(-n2[nH]c(-c3ccccc3)cc2=O)n1	14	103.6	13	102.2	100.6	102.6	x	x	x	x	x	x
O=C(CSc1nnc(CCCO)n1-c1ccccc1)Nc1nccs1	15	98.9	14	99.0	98.5	104.9	x	x	x	x	x	x
O=C(c1ccccc1)c1c2c(cc3sc4ccccc4[n+]13)-c1cccc3cccc-2c13	5	92.6	2	115.5	141.1	198.6*[activator]	-0.4	103.6	115.7	105.5	123.4	96.0	RGS-Gao=141.1*
CC(NC(=S)NCc1ccc(F)cc1)C12CC3CC(CC(C3)C1)C2 (stereo not given)	9	101.9	9	102.1	106.5	100.5	x	x	x	x	x	x
c1ccc(C2CCC(N3CCNCC3)CC2)cc1 (stereo not given)	6	250.0*[activator]	10	140.6*[activator]	120.0	121.8	-1.3	103.3	94.1	97.3	93.3	102.5	RGS-Gao=120.0*
CSCCC(NS(=O)(=O)c1ccc(C)cc1)C(=O)NC1CCCCC1 (stereo not given)	22	98.0	13	98.5	97.8	96.0	x	x	x	x	x	x
O=C(Nc1ccc2oc(=O)ccc2c1)c1ccc(-c2cccc(Cl)c2)o1	13	90.5	x	98.9	90.7	u	x	x	x	x	x	x
O=C(NC(=S)NCCOCc1ccc(Cl)cc1)c1cccnc1	1	16.0*	12	66.8	88.8	93.2	-1.6	98.7	87.2	96.2	91.7	100.4	RGS-Gao=88.8*
CN(CC(=O)OCC(=O)NC(=O)c1cccn1C)S(=O)(=O)c1ccc(Cl)cc1	11	100.1	73	102.2	95.8	99.3	x	x	x	x	x	x
CN(C)S(=O)(=O)c1ccc(C(=O)NCCSc2ccc(Br)cc2)cc1	1	54.3	12	84.7	97.7	100.8	x	x	x	x	x	x
CCCc1nc2oc3c(NCCOCCO)ncnc3c2c2c1COC(C)(C)C2	20	161.9	27	127.0	164.9*[activator]	173.3*[activator]	-2.5	101.4	102.3	96.4	99.9	76.0
O=C1/C(=C/c2cccs2)SC(=S)N1N1CCOCC1	7	95.9	x	100.4	103.4	u	x	x	x	x	x	x
O=C1CC(/C=C/c2ccncc2)=Nc2ccccc2N1	99*	96.5	24	96.5	117.0	161.9*[activator]	-1.7	102.3	99.5	102.9	102.3	89.2	RGS-Gao=117.0*
CS(=O)(=O)Nc1ccc(C(=O)NCC2CCCO2)cc1 (stereo not given)	15	102.9	36	101.6	100.4	101.8	x	x	x	x	x	x
